The supplement of paper PMC10849652
The full data set covers some 7,900 targets. This sample favours those with a hit. About 0.6% of all pairs of compound and target were hits.

Key:
Assay in all cases: log2 fold change, soluble protein after heating vs DMSO (PISA); higher = thermal stabilisation; K562 cells, 10 uM, 30 min; active = over 0.2 and 3.5 SD of the protein, either way, in both replicates (recomputed)
[1] = compound: C#Cc1cccc(Nc2ncnc3cc(OCCOC)c(OCCOC)cc23)c1 [erlotinib]
Method in brief: (§1)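 Quantification of soluble protein used TMTpro 16plex LC-MS/MS, with channel sums equalised. Samples were the supernatant after 21,000xg for 90 min of pooled aliquots from K562 cells (2×10^6 cells/mL) treated with 10 μM compound for 30 min, heated for 3 min over 48°C-58°C, and extracted in PBS with 0.5% NP-40 at 4°C. Values, from duplicates, describe thermal stability against control samples on a log2 fold-change scale.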

[2] = compound: C/C(=N\NC(=O)C1=CC(=CC=C1)S(=O)(=O)N2CCOCC2)/C3=C(C=CC(=C3)Cl)O
Method in brief: as §1

[3] = compound: C1=CC(=C(C=C1Cl)C2=NC3=NC=CN=C3C(=N2)NC4=CC=NC=C4)F
Method in brief: as §1

[4] = compound: C1=CC(=CC=C1C2=NC3=C(N2)C=C(C=C3)C(=O)N)OC4=CC=C(C=C4)Cl
Method in brief: as §1

[5] = compound: C1=CC2=C(C=CC(=C2)/C=C\3/C(=O)NC(=NCC4=CC=CS4)S3)N=C1
Method in brief: as §1

[6] = compound: C1=CC2=NC=CN=C2C=C1/C=C/3\C(=O)NC(=O)S3
Method in brief: as §1

[7] = compound: C1=CC=C(C=C1)C2=NC(=C(N2)C3=CC=NC=C3)C4=CC(=C(C=C4)Cl)O
Method in brief: as §1

[8] = compound: C1=CC=C2C(=C1)C3=NNC4=CC=CC(=C43)C2=O
Method in brief: as §1

[9] = compound: C1CCN(C1)C(=O)NC2=CC=CC(=C2)NC3=NC=C(C(=N3)NCCC4=CN=CN4)Br
Method in brief: as §1

[10] = compound: C1CN(CCC1(CC2=CC=C(C=C2)Cl)N)C3=NC=NC4=C3C=CN4
Method in brief: as §1

Measured: log2 fold change

MAPKAPK2 (UniProt P49137)
Sequence of UniProt P49137 (P49137 whole entry, looked up): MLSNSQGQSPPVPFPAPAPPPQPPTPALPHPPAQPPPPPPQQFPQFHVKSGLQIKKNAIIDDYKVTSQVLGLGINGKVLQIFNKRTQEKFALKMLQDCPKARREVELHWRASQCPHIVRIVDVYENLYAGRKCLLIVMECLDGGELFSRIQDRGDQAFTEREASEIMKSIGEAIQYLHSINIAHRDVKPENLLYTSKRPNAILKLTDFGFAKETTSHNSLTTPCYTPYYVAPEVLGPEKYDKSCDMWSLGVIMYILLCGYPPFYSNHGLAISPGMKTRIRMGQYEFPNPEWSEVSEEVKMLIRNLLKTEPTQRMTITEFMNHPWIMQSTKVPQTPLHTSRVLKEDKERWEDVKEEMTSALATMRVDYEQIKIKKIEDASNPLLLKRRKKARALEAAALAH
inactive: [1] 0.033 | [2] 0.059 | [3] 0.186 | [4] -0.011 | [5] 0.064 | [6] 0.008 | [7] 0.207 | [8] -0.069 | [9] 0.047 | [10] 0.002

MCCC2 (UniProt Q9HCC0)
inactive: [1] 0.019 | [2] 0.123 | [3] 0.03 | [4] 0.004 | [5] -0.04 | [6] 0.011 | [7] 0.047 | [8] 0.004 | [9] 0.004 | [10] 0.035

LYN (UniProt P07948)
Sequence of UniProt P07948 (P07948 whole entry, looked up): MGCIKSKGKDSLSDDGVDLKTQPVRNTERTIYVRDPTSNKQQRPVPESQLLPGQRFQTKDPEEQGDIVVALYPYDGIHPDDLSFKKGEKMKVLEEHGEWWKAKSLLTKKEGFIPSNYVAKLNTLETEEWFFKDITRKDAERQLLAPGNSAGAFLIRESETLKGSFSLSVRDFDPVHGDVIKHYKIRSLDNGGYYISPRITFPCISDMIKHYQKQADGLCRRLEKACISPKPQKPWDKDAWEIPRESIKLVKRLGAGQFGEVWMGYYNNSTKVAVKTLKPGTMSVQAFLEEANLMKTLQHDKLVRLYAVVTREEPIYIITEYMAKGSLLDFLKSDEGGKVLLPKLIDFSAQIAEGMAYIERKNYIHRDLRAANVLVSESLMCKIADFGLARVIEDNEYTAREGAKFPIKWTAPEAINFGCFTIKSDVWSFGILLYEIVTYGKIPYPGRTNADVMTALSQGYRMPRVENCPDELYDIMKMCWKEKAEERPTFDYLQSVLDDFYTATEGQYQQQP
inactive: [1] -0.073 | [2] 0.044 | [3] -0.171 | [4] 0.007 | [5] 0.005 | [6] -0.028 | [7] -0.014 | [8] -0.253 | [9] 0.035 | [10] -0.015

LMNB1 (UniProt P20700)
inactive: [1] -0.06 | [2] 0.071 | [3] 0.001 | [4] 0.029 | [5] -0.073 | [6] 0.064 | [7] -0.07 | [8] -0.151 | [9] -0.079 | [10] 0.001

KLHL18 (UniProt O94889)
Sequence of UniProt O94889 (O94889 whole entry, looked up): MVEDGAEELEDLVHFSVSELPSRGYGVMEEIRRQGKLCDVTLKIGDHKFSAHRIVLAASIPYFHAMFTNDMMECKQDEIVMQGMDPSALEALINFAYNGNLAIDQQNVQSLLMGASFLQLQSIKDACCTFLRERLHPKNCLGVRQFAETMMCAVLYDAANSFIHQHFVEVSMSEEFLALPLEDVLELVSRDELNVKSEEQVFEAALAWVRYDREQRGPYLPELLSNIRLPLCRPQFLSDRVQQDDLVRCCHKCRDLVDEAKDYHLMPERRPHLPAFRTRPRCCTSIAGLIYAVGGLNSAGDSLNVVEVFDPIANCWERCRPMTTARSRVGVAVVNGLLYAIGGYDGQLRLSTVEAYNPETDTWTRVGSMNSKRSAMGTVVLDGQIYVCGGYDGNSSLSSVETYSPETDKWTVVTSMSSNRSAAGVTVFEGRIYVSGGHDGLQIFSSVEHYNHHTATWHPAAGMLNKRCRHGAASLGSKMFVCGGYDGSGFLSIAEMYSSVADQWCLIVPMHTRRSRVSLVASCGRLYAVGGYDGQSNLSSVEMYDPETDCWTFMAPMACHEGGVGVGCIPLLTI
inactive: [1] -0.011 | [2] 0 | [3] 0.12 | [4] 0.022 | [5] 0.031 | [6] -0.02 | [7] -0.042 | [8] -0.085 | [9] -0.042 | [10] -0.026

MED1 (UniProt Q15648)
inactive: [1] -0.022 | [2] -0.011 | [3] -0.118 | [4] -0.001 | [5] 0.04 | [6] 0.043 | [7] -0.03 | [8] -0.043 | [9] 0.016 | [10] -0.025

LIMA1 isoform 4 (UniProt Q9UHB6)
inactive: [1] -0.015 | [2] -0.062 | [3] -0.039 | [4] 0.069 | [5] 0.038 | [6] -0.015 | [7] 0.022 | [8] 0.054 | [9] 0 | [10] -0.039

KTN1 (UniProt Q86UP2)
inactive: [1] -0.013 | [2] -0.007 | [3] -0.05 | [4] -0.08 | [5] 0.058 | [6] -0.006 | [7] -0.04 | [8] -0.032 | [9] -0.028 | [10] -0.129

MED16 (UniProt Q9Y2X0)
Sequence of UniProt Q9Y2X0 (Q9Y2X0 whole entry, looked up): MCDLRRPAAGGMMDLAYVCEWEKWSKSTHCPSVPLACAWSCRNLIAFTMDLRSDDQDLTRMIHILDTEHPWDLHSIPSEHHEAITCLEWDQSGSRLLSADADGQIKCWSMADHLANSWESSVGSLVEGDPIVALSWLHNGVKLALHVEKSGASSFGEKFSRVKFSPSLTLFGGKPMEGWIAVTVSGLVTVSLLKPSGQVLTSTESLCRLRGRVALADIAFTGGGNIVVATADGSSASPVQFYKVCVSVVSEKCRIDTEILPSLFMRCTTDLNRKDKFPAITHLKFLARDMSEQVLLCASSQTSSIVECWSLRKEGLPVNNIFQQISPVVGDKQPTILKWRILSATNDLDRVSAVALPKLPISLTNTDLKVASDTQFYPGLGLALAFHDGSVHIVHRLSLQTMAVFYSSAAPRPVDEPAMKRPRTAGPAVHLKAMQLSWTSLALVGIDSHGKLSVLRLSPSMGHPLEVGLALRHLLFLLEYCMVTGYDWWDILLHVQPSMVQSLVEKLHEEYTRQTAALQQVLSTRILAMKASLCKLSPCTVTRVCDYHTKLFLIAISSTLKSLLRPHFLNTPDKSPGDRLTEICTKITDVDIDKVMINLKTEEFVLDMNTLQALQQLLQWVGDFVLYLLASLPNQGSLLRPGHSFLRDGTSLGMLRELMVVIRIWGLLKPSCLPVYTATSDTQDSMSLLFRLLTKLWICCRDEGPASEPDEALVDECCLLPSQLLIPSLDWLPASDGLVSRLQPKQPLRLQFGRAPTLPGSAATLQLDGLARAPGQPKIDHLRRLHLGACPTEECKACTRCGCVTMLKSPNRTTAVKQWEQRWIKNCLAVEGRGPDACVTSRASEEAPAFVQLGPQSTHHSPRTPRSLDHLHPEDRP
inactive: [1] -0.019 | [2] -0.085 | [3] 0.065 | [4] -0.038 | [5] 0.038 | [6] 0.051 | [7] -0.067 | [8] -0.155 | [9] 0.034 | [10] -0.046

MED22 (UniProt Q15528)
Sequence of UniProt Q15528 (Q15528 whole entry, looked up): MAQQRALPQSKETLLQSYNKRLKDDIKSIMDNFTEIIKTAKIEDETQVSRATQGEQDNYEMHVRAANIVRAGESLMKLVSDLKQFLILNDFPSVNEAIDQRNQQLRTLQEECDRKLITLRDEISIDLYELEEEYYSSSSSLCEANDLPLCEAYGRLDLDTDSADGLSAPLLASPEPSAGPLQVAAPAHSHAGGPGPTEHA
inactive: [1] -0.11 | [2] 0.035 | [3] -0.013 | [4] -0.036 | [5] 0.061 | [6] -0.002 | [7] 0.022 | [8] -0.071 | [9] -0.156 | [10] 0.259

ILF2 (UniProt Q12905)
inactive: [1] -0.098 | [2] -0.087 | [3] -0.214 | [4] 0.009 | [5] -0.088 | [6] 0.066 | [7] -0.035 | [8] -0.011 | [9] -0.005 | [10] -0.175

IKZF1 (UniProt Q13422)
inactive: [1] -0.005 | [2] -0.018 | [3] -0.008 | [4] 0.002 | [5] -0.015 | [6] 0.019 | [7] -0.069 | [8] 0.144 | [9] 0.051 | [10] 0

IMMP1L (UniProt Q96LU5)
inactive: [1] 0.053 | [2] -0.018 | [3] 0.01 | [4] -0.017 | [5] 0.104 | [6] -0.022 | [7] -0.084 | [8] -0.046 | [9] 0.041 | [10] 0.013

KRAS isoform 2 (UniProt P01116)
Sequence of UniProt P01116 (P01116 whole entry, looked up): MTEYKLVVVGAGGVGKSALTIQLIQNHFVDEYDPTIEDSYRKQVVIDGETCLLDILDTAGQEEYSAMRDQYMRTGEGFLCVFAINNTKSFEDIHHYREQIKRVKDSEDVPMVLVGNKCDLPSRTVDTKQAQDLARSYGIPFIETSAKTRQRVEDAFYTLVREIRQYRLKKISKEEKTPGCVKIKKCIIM
inactive: [1] -0.035 | [2] -0.011 | [3] 0.006 | [4] 0.029 | [5] 0.005 | [6] 0.019 | [7] 0.002 | [8] -0.03 | [9] 0.045 | [10] -0.084

KEAP1 (UniProt Q14145)
Sequence of UniProt Q14145 (Q14145 whole entry, looked up): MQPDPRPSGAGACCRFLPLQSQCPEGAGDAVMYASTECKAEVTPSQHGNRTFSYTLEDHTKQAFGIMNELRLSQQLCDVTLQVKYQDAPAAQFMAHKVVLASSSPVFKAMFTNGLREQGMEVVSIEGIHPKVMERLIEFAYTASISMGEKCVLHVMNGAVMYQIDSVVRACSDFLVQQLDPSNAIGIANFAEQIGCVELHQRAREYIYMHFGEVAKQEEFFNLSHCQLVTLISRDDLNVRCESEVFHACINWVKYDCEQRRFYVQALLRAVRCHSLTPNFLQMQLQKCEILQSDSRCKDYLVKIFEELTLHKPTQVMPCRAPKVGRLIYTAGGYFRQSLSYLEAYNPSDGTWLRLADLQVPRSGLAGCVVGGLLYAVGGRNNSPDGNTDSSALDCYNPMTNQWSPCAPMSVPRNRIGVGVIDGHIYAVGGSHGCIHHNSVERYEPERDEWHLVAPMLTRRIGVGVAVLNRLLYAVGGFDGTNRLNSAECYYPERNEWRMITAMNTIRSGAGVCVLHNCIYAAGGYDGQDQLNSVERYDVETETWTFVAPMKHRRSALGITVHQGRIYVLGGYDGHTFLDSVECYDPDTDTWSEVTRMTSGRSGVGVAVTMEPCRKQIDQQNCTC
inactive: [1] -0.015 | [2] -0.031 | [3] 0.025 | [4] -0.021 | [5] 0.025 | [6] 0.159 | [7] -0.098 | [8] 0.023 | [9] -0.045 | [10] -0.034

KPNA4 (UniProt O00629)
inactive: [1] 0.016 | [2] 0.023 | [3] 0.037 | [4] 0.023 | [5] 0.005 | [6] 0.03 | [7] 0.027 | [8] -0.024 | [9] 0.003 | [10] 0.003

IPO7 (UniProt O95373)
inactive: [1] -0.015 | [2] 0.078 | [3] 0.034 | [4] -0.003 | [5] 0.01 | [6] 0.056 | [7] 0.026 | [8] -0.019 | [9] -0.004 | [10] -0.05

ILF3 isoform 7 (UniProt Q12906)
Sequence of UniProt Q12906 (Q12906 whole entry, looked up): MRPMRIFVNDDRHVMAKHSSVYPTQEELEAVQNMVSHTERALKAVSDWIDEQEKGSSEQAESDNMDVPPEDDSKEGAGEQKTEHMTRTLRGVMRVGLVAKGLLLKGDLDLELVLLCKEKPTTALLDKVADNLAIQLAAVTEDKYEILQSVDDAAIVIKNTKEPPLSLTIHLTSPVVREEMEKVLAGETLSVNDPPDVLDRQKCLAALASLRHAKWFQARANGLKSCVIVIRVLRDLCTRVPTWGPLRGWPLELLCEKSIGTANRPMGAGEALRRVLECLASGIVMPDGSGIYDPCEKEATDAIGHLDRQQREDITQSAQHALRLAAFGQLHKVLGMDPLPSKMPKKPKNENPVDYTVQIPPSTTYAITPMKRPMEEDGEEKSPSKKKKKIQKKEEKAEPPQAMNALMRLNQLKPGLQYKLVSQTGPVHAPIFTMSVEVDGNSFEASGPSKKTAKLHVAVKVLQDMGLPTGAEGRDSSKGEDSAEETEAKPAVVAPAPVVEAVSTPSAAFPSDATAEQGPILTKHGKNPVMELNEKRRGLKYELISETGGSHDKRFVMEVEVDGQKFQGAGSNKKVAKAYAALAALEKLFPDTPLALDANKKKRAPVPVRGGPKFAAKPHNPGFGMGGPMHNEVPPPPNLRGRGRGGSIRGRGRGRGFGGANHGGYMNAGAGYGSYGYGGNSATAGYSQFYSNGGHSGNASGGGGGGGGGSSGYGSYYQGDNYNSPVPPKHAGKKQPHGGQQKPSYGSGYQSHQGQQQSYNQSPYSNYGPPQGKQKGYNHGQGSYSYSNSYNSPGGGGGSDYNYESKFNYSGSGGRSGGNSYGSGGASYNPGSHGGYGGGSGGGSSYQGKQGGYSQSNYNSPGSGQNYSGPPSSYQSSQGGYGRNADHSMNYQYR
inactive: [1] -0.068 | [2] -0.084 | [3] -0.266 | [4] -0.004 | [5] -0.049 | [6] 0.099 | [7] -0.061 | [8] -0.01 | [9] 0.054 | [10] -0.186

LARP4B (UniProt Q92615)
inactive: [1] -0.016 | [2] 0.032 | [3] -0.042 | [4] 0.017 | [5] -0.057 | [6] -0.03 | [7] 0.063 | [8] -0.06 | [9] -0.013 | [10] -0.042

LRBA (UniProt P50851)
inactive: [1] 0.007 | [2] 0.024 | [3] 0.068 | [4] 0.002 | [5] 0.031 | [6] 0.051 | [7] 0.011 | [8] -0.002 | [9] 0.012 | [10] 0.015

ILVBL (UniProt A1L0T0)
inactive: [1] 0.027 | [2] 0.092 | [3] -0.035 | [4] -0.02 | [5] 0.178 | [6] -0.03 | [7] 0.009 | [8] -0.026 | [9] 0.014 | [10] 0.095

LEMD3 (UniProt Q9Y2U8)
inactive: [1] 0.102 | [2] 0.091 | [3] 0.109 | [4] -0.007 | [5] 0.003 | [6] -0.05 | [7] -0.01 | [8] 0.169 | [9] -0.063 | [10] -0.029

MIA2 (UniProt Q96PC5)
inactive: [1] 0.01 | [2] 0.044 | [3] 0.04 | [4] -0.044 | [5] -0.033 | [6] 0.035 | [7] 0.021 | [8] -0.092 | [9] 0.003 | [10] 0.041

LARP7 isoform 3 (UniProt Q4G0J3)
Sequence of UniProt Q4G0J3 (Q4G0J3 whole entry, looked up): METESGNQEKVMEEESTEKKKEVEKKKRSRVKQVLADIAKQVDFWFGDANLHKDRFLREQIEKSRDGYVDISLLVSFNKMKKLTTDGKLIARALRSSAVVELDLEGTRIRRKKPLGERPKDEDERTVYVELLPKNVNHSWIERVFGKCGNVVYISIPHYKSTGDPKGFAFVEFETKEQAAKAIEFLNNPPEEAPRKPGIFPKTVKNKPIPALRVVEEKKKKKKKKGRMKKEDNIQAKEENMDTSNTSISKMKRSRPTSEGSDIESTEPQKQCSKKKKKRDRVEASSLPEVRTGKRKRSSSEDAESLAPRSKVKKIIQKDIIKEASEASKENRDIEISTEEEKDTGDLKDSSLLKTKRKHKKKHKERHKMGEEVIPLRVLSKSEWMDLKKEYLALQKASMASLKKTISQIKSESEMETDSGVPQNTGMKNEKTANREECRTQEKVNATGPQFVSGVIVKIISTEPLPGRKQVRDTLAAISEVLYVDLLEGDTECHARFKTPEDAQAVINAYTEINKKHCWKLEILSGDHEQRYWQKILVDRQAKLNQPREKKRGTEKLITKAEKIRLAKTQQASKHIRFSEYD
inactive: [1] 0.01 | [2] 0.119 | [3] 0.022 | [4] 0.034 | [5] 0.06 | [6] 0.023 | [7] 0.025 | [8] -0.055 | [9] -0.052 | [10] 0.045

MDC1 (UniProt Q14676)
inactive: [1] 0.056 | [2] -0.284 | [3] -0.184 | [4] 0.025 | [5] 0 | [6] 0.057 | [7] 0.177 | [8] -0.094 | [9] -0.139 | [10] 0.072

MFSD1 isoform 6 (UniProt Q9H3U5)
inactive: [1] -0.011 | [2] 0.011 | [3] 0.006 | [4] 0.029 | [5] -0.002 | [6] -0.009 | [7] 0.018 | [8] 0.014 | [9] 0.059 | [10] 0.084

MAN2B2 (UniProt Q9Y2E5)
inactive: [1] -0.035 | [2] 0.005 | [3] -0.008 | [4] -0.003 | [5] 0.076 | [6] 0.025 | [7] -0.07 | [8] 0.063 | [9] -0.02 | [10] -0.186

LMNA (UniProt P02545)
inactive: [1] -0.025 | [2] 0.116 | [3] 0.009 | [4] -0.106 | [5] -0.031 | [6] 0.035 | [7] -0.049 | [8] -0.171 | [9] -0.086 | [10] 0.013

INPP1 (UniProt P49441)
inactive: [1] 0.014 | [2] 0.006 | [3] 0.073 | [4] 0.059 | [5] 0.042 | [6] -0.01 | [7] 0.005 | [8] 0.044 | [9] 0.01 | [10] -0.101

MED12 isoform 2 (UniProt Q93074)
inactive: [1] 0.022 | [2] 0.04 | [3] -0.031 | [4] 0.188 | [5] 0.101 | [6] 0.121 | [7] 0.012 | [8] -0.361 | [9] 0.193 | [10] -0.11

IGFBP4 (UniProt P22692)
inactive: [1] -0.03 | [2] -0.14 | [3] 0.023 | [4] 0.093 | [5] -0.124 | [6] 0.178 | [7] -0.051 | [8] -0.217 | [9] 0.108 | [10] 0.076

LSR (UniProt Q86X29)
inactive: [1] 0.022 | [2] 0.022 | [3] -0.08 | [4] 0.002 | [5] -0.019 | [6] 0.019 | [7] -0.105 | [8] -0.114 | [9] -0.038 | [10] 0.073

MFSD8 (UniProt Q8NHS3)
inactive: [1] 0.047 | [2] -0.018 | [3] -0.012 | [4] -0.089 | [5] 0.009 | [6] 0.166 | [7] 0 | [8] -0.054 | [9] -0.033 | [10] -0.091
